This is part of a sample that, as a whole, favours compounds with a hit. Of some 83,000 tested, about 20% had one in any assay.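 96-well plates, one dose, 48 hours. Percent growth reported; active if below 10.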 Activity calls are given as the source filed them.
Tests used:
Assay in all cases: NCI-60 one-dose screen, 48 h (100 = growth as untreated, 0 = no growth, -100 = all killed)
Details in all cases: 10 µM unless noted
SK-MEL-2 melanoma = test system: SK-MEL-2 melanoma
EKVX NSCLC = test system: EKVX NSCLC
SN12C renal = test system: SN12C renal
UO-31 renal = test system: UO-31 renal
TK-10 renal = test system: TK-10 renal
ACHN renal = test system: ACHN renal
A498 renal = test system: A498 renal
CCRF-CEM leukemia = test system: CCRF-CEM leukemia
MOLT-4 leukemia = test system: MOLT-4 leukemia
SR leukemia = test system: SR leukemia
RPMI-8226 leukemia = test system: RPMI-8226 leukemia
OVCAR-8 ovarian = test system: OVCAR-8 ovarian
OVCAR-5 ovarian = test system: OVCAR-5 ovarian
OVCAR-4 ovarian = test system: OVCAR-4 ovarian
SK-OV-3 ovarian = test system: SK-OV-3 ovarian
IGROV1 ovarian = test system: IGROV1 ovarian
OVCAR-3 ovarian = test system: OVCAR-3 ovarian
HS 578T breast = test system: HS 578T breast
NCI/ADR-RES ovarian = test system: NCI/ADR-RES ovarian
T-47D breast = test system: T-47D breast

Measured: growth

CC1CCCN(CCCCCOc2ccc3oc4ccc(Cl)cc4c(=O)c3c2)C1 (stereo not given)
inactive: SK-MEL-2 melanoma 96.7% | EKVX NSCLC 78.3% | SN12C renal 74.6% | UO-31 renal 70.7% | TK-10 renal 92% | ACHN renal 89.4% | A498 renal 76.3% | CCRF-CEM leukemia 72.8% | MOLT-4 leukemia 48.5% | SR leukemia 21% | RPMI-8226 leukemia 61.8% | OVCAR-8 ovarian 75% | OVCAR-5 ovarian 70.4% | OVCAR-4 ovarian 63.2% | SK-OV-3 ovarian 91.9% | IGROV1 ovarian 68.7% | OVCAR-3 ovarian 76.6% | HS 578T breast 84.7% | NCI/ADR-RES ovarian 73% | T-47D breast 64.8%

Cc1ccc(C(=O)O)o1
inactive: SK-MEL-2 melanoma 96.1% | EKVX NSCLC 104% | SN12C renal 110% | UO-31 renal 95.4% | TK-10 renal 96.9% | ACHN renal 111% | A498 renal 108% | CCRF-CEM leukemia 115% | MOLT-4 leukemia 101% | SR leukemia 116% | RPMI-8226 leukemia 114% | OVCAR-8 ovarian 108% | OVCAR-5 ovarian 105% | OVCAR-4 ovarian 100% | SK-OV-3 ovarian 101% | IGROV1 ovarian 102% | OVCAR-3 ovarian 103% | HS 578T breast 118% | NCI/ADR-RES ovarian 101% | T-47D breast 102%

Fc1ccc(N/N=C/c2ccc(-n3cccn3)cc2)cc1
inactive: SK-MEL-2 melanoma 103% | EKVX NSCLC 81.3% | SN12C renal 108% | UO-31 renal 80.4% | TK-10 renal 111% | ACHN renal 91.7% | A498 renal 119% | CCRF-CEM leukemia 89.5% | MOLT-4 leukemia 89% | SR leukemia 64.1% | RPMI-8226 leukemia 97.7% | OVCAR-8 ovarian 101% | OVCAR-5 ovarian 112% | OVCAR-4 ovarian 95.6% | SK-OV-3 ovarian 84.6% | IGROV1 ovarian 78.3% | OVCAR-3 ovarian 93.6% | HS 578T breast 108% | NCI/ADR-RES ovarian 87.6% | T-47D breast 86.1%

Cc1ccc(C2CC(c3ccc(Nc4nc(NCCO)nc(NCCO)n4)cc3)=NN2c2ccc(Cl)cc2)cc1 (stereo not given)
inactive: SK-MEL-2 melanoma 70.6% | EKVX NSCLC 65.7% | SN12C renal 82.4% | UO-31 renal 62.3% | TK-10 renal 82.6% | ACHN renal 52.2% | A498 renal 86.1% | CCRF-CEM leukemia 31.8% | MOLT-4 leukemia 32.3% | SR leukemia 26.2% | RPMI-8226 leukemia 47.5% | OVCAR-8 ovarian 66% | OVCAR-5 ovarian 99% | OVCAR-4 ovarian 63.9% | SK-OV-3 ovarian 98.6% | IGROV1 ovarian 82.6% | OVCAR-3 ovarian 45.7% | HS 578T breast 72.8% | NCI/ADR-RES ovarian 80.4% | T-47D breast 53.1%

COC(=O)c1nc(-c2ccccc2)oc1S(=O)(=O)n1nc(-c2ccccc2)cc1N
inactive: SK-MEL-2 melanoma 85.9% | EKVX NSCLC 95.9% | SN12C renal 73.3% | UO-31 renal 65.6% | TK-10 renal 114% | ACHN renal 19.2% | A498 renal 108% | CCRF-CEM leukemia 27.2% | MOLT-4 leukemia 17.6% | RPMI-8226 leukemia 57.1% | OVCAR-8 ovarian 75.8% | OVCAR-5 ovarian 93.5% | OVCAR-4 ovarian 107% | SK-OV-3 ovarian 106% | IGROV1 ovarian 73.6% | OVCAR-3 ovarian 68.3% | HS 578T breast 101% | NCI/ADR-RES ovarian 99% | T-47D breast 49.5%
active: SR leukemia 1.74%

COc1ccc(-c2cn(-c3ccc(Cl)cc3)c(=S)[nH]2)cc1OC
inactive: SK-MEL-2 melanoma 46.9% | EKVX NSCLC 74.7% | SN12C renal 74.3% | UO-31 renal 85.4% | TK-10 renal 72.8% | ACHN renal 67% | A498 renal 94.4% | CCRF-CEM leukemia 84.4% | MOLT-4 leukemia 77.8% | SR leukemia 22.3% | RPMI-8226 leukemia 12.9% | OVCAR-8 ovarian 53% | OVCAR-5 ovarian 64.1% | OVCAR-4 ovarian 86.8% | SK-OV-3 ovarian 79.3% | IGROV1 ovarian 49.4% | OVCAR-3 ovarian 88.4% | HS 578T breast 100% | NCI/ADR-RES ovarian 37% | T-47D breast 68.1%

COc1ccc(C2=NN(c3ccc(S(N)(=O)=O)cc3)C(c3ccc(Cl)cc3)C2)c(O)c1 (stereo not given)
inactive: SK-MEL-2 melanoma 87.9% | EKVX NSCLC 56% | SN12C renal 73% | UO-31 renal 60.3% | TK-10 renal 53.7% | ACHN renal 65% | A498 renal 47.2% | CCRF-CEM leukemia 26.8% | MOLT-4 leukemia 32.5% | SR leukemia 16.1% | OVCAR-8 ovarian 54.6% | OVCAR-5 ovarian 78.3% | OVCAR-4 ovarian 50.5% | SK-OV-3 ovarian 85.3% | IGROV1 ovarian 50.1% | OVCAR-3 ovarian 58.6% | HS 578T breast 70.5% | NCI/ADR-RES ovarian 52.5% | T-47D breast 33.8%
active: RPMI-8226 leukemia 4.28%

Reference: PubChem BioAssay (NCI)
